Only some compounds are listed: those with a hit (about 10% of all), similar ones and a draw of the others.
HPGD block – inhibitors of human 15-hydroxyprostaglandin dehydrogenase (HPGD); P15428; purified HPGD, NADH fluorescence kinetic, PGE2 substrate; actives 4.3% (n = 150,000); Potency, µM, for inactives: at the top dose activity change, negative = inhibition, usual class: inhibitors; also: potency is read from the fitted curve at half-maximal effect; % is scaled to controls: 0 for no effect and ±100 for the full control effect
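NADH formation kinetics: reaction with 30 uM PGE2 and 1 mM NAD+ (final), 20 nM enzyme, Tris-HCl pH 8 with Tween 20, after 15 min compound preincubation at room temperature. Fluorescence change, last versus first of five reads.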
Luc counter – blocks Kinase-Glo luciferase, a counter-screen artifact. Q27757. Potency, µM (series often up to 38.3 µM), without a hit: top-dose activity change, negative = inhibition, most hits filed as inhibitors. actives 0.28% (n = 200,000). Kinase-Glo luciferase, ATP luminescence, 8 min; active = well fitted inhibition curve with a large enough effect; inconclusive = small, poorly fitted or top-dose-only effect; also: potency is read from the fitted curve at half-maximal effect; % is scaled to controls: 0 for no effect and ±100 for the full control effect; nearly all actives have a fitted effect of over 60% in size
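Substrate mix (final 50 mM imidazole pH 7.2, 50 mM KCl, 7 mM MgCl2, 10 uM ATP, 0.01% Tween 20, 0.05% BSA) plus pin-tool compound, then Kinase-Glo detection mix; 8 min ambient, luminescence read.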
Lamin A splicing – changes lamin A minigene splicing in HeLa cells. AID 1487. actives 0.01% (n = 200,000). HeLa LMNA splicing GFP/RFP minigene ratio, 48 h. Potency, µM (titrated, usually from 46.1 µM), without a hit: top-dose ratio change, negative = inhibition, most hits filed as inhibitors; active = well fitted inhibition curve with a large enough effect in the signal ratio, with a control signal flat, not every such curve was filed as active; inconclusive = small, poorly fitted or top-dose-only effect, or effect the other way, or a change in a side signal; the % refers to the signal ratio; also: potency is read from the fitted curve at half-maximal effect; % is scaled to controls: 0 for no effect and ±100 for the full control effect
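Read-out is the ratio of GFP to DsRed2 object intensity, acquired by 488 nm laser-scanning cytometry on HeLa lamin A-EGFP minigene reporter cells. Compound incubation 48 hrs at 37 °C in Opti-MEM with 2% FBS; DMSO 0.5% final.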
PNC assembly inh – inhibitors of perinucleolar compartment assembly | PC3M PTB-GFP, PNC prevalence imaging, 16 h; active compounds read low | activity change (PNC), negative = inhibition, % at 10 µM | actives 3.1% (n = 140,000);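 active = readout at or below -70, meaning at least 70% loss of cells showing the perinucleolar compartment, a nuclear body marking cancer cells; inconclusive = readout between -30 and a set limit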;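 also: plate controls were DMSO wells for no effect and camptothecin positive control wells for full effect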
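PC3M cells stably expressing PTB-GFP, 750–1000 cells/well, treated 16 h at 37 °C with compound (23 nl of library stock), in duplicate. After paraformaldehyde fixation and Hoechst stain, imaged at 20x; PNC prevalence scored by image analysis.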
ALDH1A1 inh – blocks purified human ALDH1A1 activity; P00352; Purified ALDH1A1, NADH fluorescence, propionaldehyde substrate; Potency, µM (highest dose often 75.3 µM), for inactives: at the top dose activity, negative = inhibition, hits mostly inhibitors; actives 7.3% (n = 220,000); AID 1030;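 also: potency is read from the fitted curve at half-maximal effect; plate controls were no enzyme wells and a reference inhibitor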
Target sequence (P00352 whole entry, looked up): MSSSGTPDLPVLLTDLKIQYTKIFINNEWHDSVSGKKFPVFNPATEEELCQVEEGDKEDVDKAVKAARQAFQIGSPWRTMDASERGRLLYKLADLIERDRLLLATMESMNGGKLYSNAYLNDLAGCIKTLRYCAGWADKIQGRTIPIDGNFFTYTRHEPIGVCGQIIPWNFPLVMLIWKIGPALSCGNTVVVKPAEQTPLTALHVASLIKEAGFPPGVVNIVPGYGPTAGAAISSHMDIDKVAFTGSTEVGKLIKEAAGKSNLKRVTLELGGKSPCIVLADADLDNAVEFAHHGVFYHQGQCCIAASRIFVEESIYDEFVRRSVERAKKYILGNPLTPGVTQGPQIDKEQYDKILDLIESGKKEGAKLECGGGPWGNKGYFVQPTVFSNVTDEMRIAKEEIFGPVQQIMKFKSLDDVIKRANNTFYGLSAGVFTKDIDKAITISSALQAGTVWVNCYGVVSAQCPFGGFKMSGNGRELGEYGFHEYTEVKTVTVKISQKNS
HPGD inh cf – confirmation of human HPGD inhibitors | actives 90% (n = 90) | recombinant HPGD, NADH fluorescence, PGE2 substrate | shares compounds with HPGD block | AID 2429 | Potency, µM (doses to about 57.1 µM), for the others: at the top dose activity change, negative = inhibition, usual class: inhibitors; calls by dose curve
The depositor's hits bear a star; ? = inconclusive; . = no result given; [ ] = remark or other dose. Unless noted, calls follow the shape of the dose curve; as a rule, active = well fitted inhibition curve with a large enough effect (not every such curve was filed as active); inconclusive = small, poorly fitted or top-dose-only effect, or another doubt; inactive = no such curve, though single readings can be large or run the other way.

SMILES	HPGD block	Luc counter	Lamin A splicing	PNC assembly inh	ALDH1A1 inh	HPGD inh cf
S=C(Nc1cccnc1)Nc1ccccc1Br	.	-2%	?	.	16%	.
O=C(c1ccc2c(c1)OCO2)N1CCc2ccccc2C1	0.45µM*	-9%	22%	-21	?	0.71µM*
CN(C)/N=C/C=C1\CCC/C(=C\c2ccc(F)c(F)c2)C1=O	.	1%	.	.	?	.
CC1=C(C(=O)Nc2ccc(C)cc2C)C(c2cccs2)NC(=S)N1 (centres undefined)	-7%	2%	-16%	-18	?	.
COc1ccccc1/C=C/C=N/n1c(-c2ccc(C)cc2)n[nH]c1=S	1.4µM*	-2%	?	?	32µM*	1.6µM*
C=CCOCC1CN2C(CCC(C)C2c2ccc(Br)cc2)C(=O)O1 (centres undefined)	.	.	.	.	4%[13.5 µM]	.
CCNC(=O)c1ccc(CSc2ccc(Cl)cc2)cc1	-24%	-7%	?	-109*	1%	?
COc1ccc(OC)c(C(=O)c2ccc(C(=O)N3CCCCC3)cc2)c1	0.25µM*	0%	-11%	96	?	0.2µM*
CCC1CCCCN1C(=O)c1nn2cccnc2c1Cl (centres undefined)	-10%	-4%	-2%	55	3%	-15%
COc1ccccc1NC(=O)C1CCCN(c2ncnc3onc(-c4ccc(F)cc4)c23)C1 (centres undefined)	.	.	1%[46 µM]	.	.	.
CCCn1c(CN(C)Cc2ccccc2)nc2c1c(=O)n(C)c(=O)n2C	-12%	1%	?	-22	-6%	.
CC1CCCC(C)N1C(=O)c1cc2ncc(CCCl)cn2n1 (centres undefined)	1µM*	0%	?	-84*	?	0.79µM*
COc1ccccc1CC(=O)N1CCN(c2ccc([N+](=O)[O-])cc2)CC1	.	-1%	?	.	?	.
Cc1ccc(/C=N/N2CCN(Cc3ccccc3)CC2)o1	-8%	-1%	-2%	29	?	.
O=C(CCc1ccc(Oc2cc([N+](=O)[O-])cc([N+](=O)[O-])c2)cc1)Nc1cccc(Cl)c1	-10%	-3%	?	-16	?	-20%
CCc1ccc(NC(=O)/C(C#N)=C/c2cn(CC(=O)O)c3ccccc23)cc1	.	4%	.	.	2%	.
O=S(=O)(Nc1cc(Sc2cccc3cccnc23)c(O)c2ccccc12)c1ccccc1	1.1µM*	-1%	?	-103*	?	0.63µM*
N=C(N)SCCc1ccccn1	-5%	-1%[7.66 µM]	.	.	2%[13.5 µM]	.
Cc1ccc(NC(=O)Cn2c(=O)ccc3cc(S(=O)(=O)N4CCCC4)ccc32)cc1N(C)C	.	.	-12%[46 µM]	.	.	.
Cc1ccc(CNC(=O)c2ccc(Cl)cc2[N+](=O)[O-])cc1	0.2µM*	0%	0%	6	3%	2µM*
Cc1ccc(-c2n[nH]c(=S)n2/N=C/C=C\c2ccccc2[N+](=O)[O-])cc1	0.89µM*	-4%	5%	23	1%	0.5µM*
CC(C)CN(c1ccccc1)S(=O)(=O)c1nnc(NC(=O)C2CCCCC2)s1	.	.	8%[46 µM]	.	.	.
O=C(CCc1ccc(Oc2cc([N+](=O)[O-])cc([N+](=O)[O-])c2)cc1)N1CCCCC1	0.045µM*	15%	?	15	4.5µM*	0.22µM*
O=C(c1ccc2c(c1)OCO2)N1CCCCC1	0.1µM*	2%	.	.	-6%	0.063µM*
COC(=O)N1CCC2(CCCN(C(c3ccccc3)c3ccccc3)C2)CC1	1%	-2%	.	.	6%	.
Cc1ccccc1CSc1nc2ccccc2c(=O)[nH]1	1.6µM*	-3%	18%	118	5%	1µM*
CN1CCN(c2ncc3nc(-c4ccccc4)c(=O)n(-c4ccccc4)c3n2)CC1	?	1%	.	.	?	.
COc1ncc2nc(-c3ccccc3)c(=O)n(-c3ccccc3)c2n1	.	.	-3%	.	?	.
COc1cc(Cl)cc(C2NC(=S)NC(c3ccccc3)=C2C(C)=O)c1OCC(=O)O (centres undefined)	.	.	.	.	-10%	.
C[C@H]1/C=C\CC(=O)NCc2cccc(c2)CNC(=O)N[C@H]1c1ccccc1	-2%	-1%	.	.	9%	.

Screening data as filed in PubChem BioAssay.
